The text below walks through data of PubChem BioAssay (NCATS).

The structures appear in SMILES notation. Several values for one entry are separate records, joined by “and”; a condition that tells them apart may be missing. Equal values may be shown once. Results filed as inconclusive are left out. A number with no mark means an inactive call. Activity calls are given as the source filed them. Calls follow the shape of the dose curve; as a rule, active = well fitted curve in the direction sought with a large enough effect; inconclusive = small, poorly fitted or top-dose-only effect, or another doubt; inactive = no such curve, though single readings can be large; an effect the other way counts as inactive or inconclusive. Residues, ends and D or L forms follow the SMILES beside them.

In assay [1] the target is Cellular tumor antigen p53 (Homo sapiens) (UniProt P04637). The assay is described as follows: Primary qHTS for small molecule compounds that upregulate eGFP-tagged delta133p53alpha (in N-terminal) cells. (AID 2060322).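 Also: 0% = DMSO vehicle and 100% = reference activator; nearly all actives have a fitted effect of over 75% in size.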 The conditions noted are these: NCI-H358 eGFP-delta133p53alpha fluorescence, 24 h; activation: active compounds read high. The procedure, abridged: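 NCI-H358 cells pre-induced 24 h with 10 ng/ml doxycycline to express N-terminal eGFP-delta133p53alpha, then dosed 24 h at 37C without doxycycline; fixed, Hoechst-stained, GFP intensity by laser scanning cytometry, normalized to DMSO (0%) and 57.5 uM 5-azacytidine (100%).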

Assay [2] can be described thus: BET inhibitor-based combinations targeting novel dependencies in MECOM-rearranged (r) AML: SET-2 cell line (AID 2202231). Also: nearly all actives have a fitted effect of over 35% in size. Also: potency is read from the fitted curve at half-maximal effect.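 As to viability: plate controls were DMSO treated cells for no effect and wells without cells for full effect.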 The following applies: SET-2 AML cells viability, CellTiter-Glo luminescence, 48 h; viability: active compounds read low, concentration not given here. In outline: (§1)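 Each compound was tested at eleven concentrations on cells seeded at 500/well. After two days' incubation, ATP-based luminescence reported viability; responses relative to DMSO and blank wells yielded AUC and cell-line-centred Z-AUC.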

A short description of assay [3]: BET inhibitor-based combinations targeting novel dependencies in MECOM-rearranged (r) AML: OCI-AML3 cell line (AID 2202232). Also: nearly all actives have a fitted effect of over 35% in size. Also: potency is read from the fitted curve at half-maximal effect. The following applies: CellTiter-Glo luminescence, 48 h; Potency: OCI-AML3 viability; series mostly up to 46 µM. In outline:
as §1

Assay [4] in a line: BET inhibitor-based combinations targeting novel dependencies in MECOM-rearranged (r) AML: MV-4-11 cell line (AID 2202233). Also: nearly all actives have a fitted effect of over 45% in size. Also: potency is read from the fitted curve at half-maximal effect. The following applies: MV-4-11 AML viability, CellTiter-Glo luminescence, 48 h; series mostly up to 46 µM. The procedure, abridged:
(§2)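 First, 500 cells per well were seeded; next, drugs were pinned as 11-point doses; then plates sat 48 hr in the incubator; finally CellTiter-Glo was added and luminescence read, with AUC and Z-AUC computed.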

Assay [5] in a line: BET inhibitor-based combinations targeting novel dependencies in MECOM-rearranged (r) AML: HNT-34 cell line (AID 2202234). Also: nearly all actives have a fitted effect of over 35% in size. Also: potency is read from the fitted curve at half-maximal effect. The following applies: HNT-34 AML viability, CellTiter-Glo luminescence, 48 h; series mostly up to 46 µM. In outline:
as §2

Assay [6] is described as follows: BET inhibitor-based combinations targeting novel dependencies in MECOM-rearranged (r) AML: UCSD-AML1 cell line (AID 2202235). Also: nearly all actives have a fitted effect of over 40% in size. Also: potency is read from the fitted curve at half-maximal effect. The conditions noted are these: UCSD-AML1 AML cells viability, CellTiter-Glo, 48 h; series mostly up to 46 µM. The procedure, abridged: as §2
The nature of assay [7]: BET inhibitor-based combinations targeting novel dependencies in MECOM-rearranged (r) AML: AML-191 cell line (AID 2202236; also: nearly all actives have a fitted effect of over 35% in size; also: potency is read from the fitted curve at half-maximal effect). The following applies: AML-191 viability, CellTiter-Glo luminescence, 48 h; series mostly up to 46 µM. The procedure, abridged: as §1
A short description of assay [8]: BET inhibitor-based combinations targeting novel dependencies in MECOM-rearranged (r) AML: AML-194 cell line (AID 2202237; also: nearly all actives have a fitted effect of over 40% in size; also: potency is read from the fitted curve at half-maximal effect). The following applies: AML-194 (MECOM-r AML) viability, CellTiter-Glo, 48 h; series mostly up to 46 µM. In outline:
as §1

Chain of Cellular tumor antigen p53 (Homo sapiens) (P04637 whole entry, looked up): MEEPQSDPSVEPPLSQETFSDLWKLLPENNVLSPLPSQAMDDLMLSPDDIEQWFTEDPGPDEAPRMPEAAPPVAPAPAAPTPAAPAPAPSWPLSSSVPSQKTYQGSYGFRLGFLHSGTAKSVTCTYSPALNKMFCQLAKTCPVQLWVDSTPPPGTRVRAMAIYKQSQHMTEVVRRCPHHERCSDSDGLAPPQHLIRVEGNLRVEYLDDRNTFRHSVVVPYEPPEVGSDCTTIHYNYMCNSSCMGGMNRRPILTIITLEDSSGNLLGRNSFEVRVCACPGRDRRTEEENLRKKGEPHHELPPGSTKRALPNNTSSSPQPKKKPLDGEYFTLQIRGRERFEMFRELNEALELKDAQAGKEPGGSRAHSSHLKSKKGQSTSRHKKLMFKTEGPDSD

Regarding `COC(=O)[C@H](Cc1ccccc1)NC(=O)[C@@H](N)CC(=O)O` (H-Asp-Phe-OMe), the activation in assay [1] is -35.6% and -14.3%. The viability in assay [2] was 112%. The Potency result in assay [3], in assay [4], in assay [5], in assay [6], in assay [7] and in assay [8] was “inactive” in each case.

As for `CCC(C)SSc1ncc[nH]1` (centres undefined), the activation in assay [1] was -4.29%. The Potency in assay [2] was 11.8 µM (active); in assay [3] it was 8.33 µM (active); in assay [4], 2.63 µM (active); in assay [5] it was 9.34 µM (active); in assay [6] it was 7.42 µM (active); in assay [7], 5.25 µM (active). In addition, the Potency in assay [8] was 7.42 µM (active).

As for `CC(C)C[C@@H](N)[C@H](O)C(=O)N[C@H](C(=O)N[C@H](C(=O)N[C@@H](CC(=O)O)C(=O)O)C(C)C)C(C)C`, in assay [1], the activation was -3.94%. Also, the viability in assay [2] is 110%. Moreover, the Potency result in assay [3], in assay [4], in assay [5], in assay [6], in assay [7] and in assay [8] was “inactive” each time.

As to `NC(=O)c1cccnc1`, the activation in assay [1] is -14.2% and 9.71%. For the same molecule, the viability in assay [2] was 106%. Besides, the Potency result in assay [3], in assay [4], in assay [5], in assay [6], in assay [7] and in assay [8] was “inactive” in each case.

In the case of `CC(N[C@H]1CCCC[C@H]1NC(=O)c1ccc(Cl)cc1)c1cccc2ccccc12` (some centres undefined), the activation in assay [1] is 3.01%. Also, the Potency in assay [2] is 26.3 µM (active); in assay [3], 16.6 µM (active); in assay [4], 13.2 µM (active); in assay [5], 11.8 µM (active); in assay [6], 11.8 µM (active); in assay [7], 11.8 µM (active). Besides, the Potency in assay [8] is 8.33 µM (active).

As for `COc1ccc(-c2cc(=O)c3c(O)cc(O[C@@H]4O[C@H](CO[C@@H]5O[C@@H](C)[C@H](O)[C@@H](O)[C@H]5O)[C@@H](O)[C@H](O)[C@H]4O)cc3o2)cc1O`, the activation in assay [1] was 25.9%. Besides, in assay [2], the viability is 112%. Moreover, the Potency result in assay [3], in assay [4], in assay [5], in assay [6], in assay [7] and in assay [8] was “inactive” in each case.

In the case of `NCCCC(O)(P(=O)(O)O)P(=O)(O)O`, the activation in assay [1] was 36.7% and -7.88%. The viability in assay [2] was 114%. The Potency entry in assay [3], in assay [4], in assay [5], in assay [6], in assay [7] and in assay [8] was “inactive” throughout.

Take `Cc1ccc2c(=O)c3cccc(CC(=O)O)c3oc2c1C`: the activation in assay [1] is 16.3%. For the same molecule, the viability in assay [2] is 108%. The Potency entry in assay [3], in assay [4], in assay [5], in assay [6], in assay [7] and in assay [8] was “inactive” each time.

`O=C(CCCCCCC(=O)Nc1cccnc1)NO`: in assay [1], the activation was 50.9%. Further, the Potency in assay [2] was 5.25 µM (active); in assay [3], 5.9 µM (active); in assay [4] it was 2.35 µM (active); in assay [5], 4.68 µM (active); in assay [6], 7.42 µM (active); in assay [7], 3.32 µM (active). For the same molecule, in assay [8], the Potency is 8.33 µM (active).

As for `NC(=O)c1ccc(-c2nc(-c3ccc4c(c3)OCO4)c(-c3ccccn3)[nH]2)cc1`, in assay [1], the activation was -10.5%. For the same molecule, in assay [2], the viability is 112%. Besides, the Potency entry in assay [3], in assay [4], in assay [5], in assay [6], in assay [7] and in assay [8] was “inactive” throughout.

For `NNC(=O)c1ccncc1`, in assay [1], the activation is -11.9% and -4.14%. The viability in assay [2] is 110%. Further, the Potency entry in assay [3], in assay [4], in assay [5], in assay [6], in assay [7] and in assay [8] was “inactive” throughout.

`COC(=O)Nc1nc2ccc(Sc3ccccc3)cc2[nH]1`: the activation in assay [1] was -17.6% and 21.8%. The Potency in assay [2] is 1.18 µM (active); in assay [3], 0.742 µM (active); in assay [4], 0.934 µM (active); in assay [5], 0.525 µM (active); in assay [6] it was 0.468 µM (active); in assay [7], 0.468 µM (active). Further, the Potency in assay [8] is 0.417 µM (active).

For the molecule `NC[C@H]1O[C@H](O[C@@H]2[C@@H](O)[C@@H](O[C@H]3O[C@H](CO)[C@@H](O)[C@H](N)[C@@H]3O)[C@H](N)C[C@@H]2N)[C@H](O)[C@@H](O)[C@H]1O`, the activation in assay [1] was 5.09%. Also, the viability in assay [2] was 111%. The Potency result in assay [3], in assay [4], in assay [5], in assay [6], in assay [7] and in assay [8] was “inactive” each time.

On to `COc1cc(OC2CCN(C)CC2)ccc1Nc1ncc2c(n1)n(C1CCCC1)c(=O)n2C`, for which, in assay [1], the activation is 2.88%. Also, the Potency in assay [2] is 4.68 µM (active); in assay [3] it was 13.2 µM (active); in assay [4], 3.32 µM (active); in assay [5] it was 13.2 µM (active); in assay [6], 14.8 µM (active); in assay [7], 18.6 µM (active). Besides, in assay [8], the Potency was 16.6 µM (active).

Regarding `COc1c2occc2cc2ccc(=O)oc12`, the activation in assay [1] was -0.837% and 22.7%. Also, in assay [2], the viability is 98.3%. For the same molecule, in assay [3], the Potency is 10.5 µM (active). In addition, the Potency entry in assay [4], in assay [5], in assay [6], in assay [7] and in assay [8] was “inactive” throughout.

For `C=C(C)[C@@H]1CC[C@]2(C(=O)O)CC[C@]3(C)[C@H](CC[C@@H]4[C@@]5(C)CC[C@H](O)C(C)(C)[C@@H]5CC[C@]43C)[C@@H]12`, the activation in assay [1] was 7.46%. Further, in assay [2], the viability was 115%. Moreover, the Potency entry in assay [3], in assay [4], in assay [5], in assay [6], in assay [7] and in assay [8] was “inactive” in each case.

As for `O=C(NCCCCN1CCOCC1)c1cc2ccccc2o1`, in assay [1], the activation was 15.9%. In addition, in assay [2], the viability is 111%. In addition, the Potency entry in assay [3], in assay [4], in assay [5], in assay [6], in assay [7] and in assay [8] was “inactive” throughout.

For `CCCc1nc2c(C)cc(-c3nc4ccccc4n3C)cc2n1Cc1ccc(-c2ccccc2C(=O)O)cc1`, the activation in assay [1] is -6.69% and 11.8%. For the same molecule, the viability in assay [2] was 120%. The Potency result in assay [3], in assay [4], in assay [5], in assay [6], in assay [7] and in assay [8] was “inactive” in each case.
